# Values joined by “and” are separate entries in the source; they are usually repeats but may differ in a detail not shown here. Equal values may be shown once. Results filed as inconclusive are left out. The source holds several records for some structures; these can differ, active in one and inactive in another. Active and inactive are the calls of the source. The calls were made as follows, unless noted: active = hit-call score of the fitted dose curve at least 0.9, where 1 is the maximum; inconclusive = response in the unintended direction; inactive = score below 0.9.
# Key:
# [1] = biological target: Nuclear receptor subfamily 1 group I member 3 (Homo sapiens) (UniProt Q14994); assay: ATG_CAR_TRANS: Attagene TRANS-FACTORIAL HepG2 Assay for human Constitutive Androstane Receptor (CAR) (AID 2282969); settings: HepG2 Attagene TRANS-FACTORIAL CAR reporter;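 also: activators raise reporter mRNA above DMSO so AC50 marks induction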
# Chain of Nuclear receptor subfamily 1 group I member 3 (Homo sapiens) (Q14994 whole entry, looked up, the tested form may be a part): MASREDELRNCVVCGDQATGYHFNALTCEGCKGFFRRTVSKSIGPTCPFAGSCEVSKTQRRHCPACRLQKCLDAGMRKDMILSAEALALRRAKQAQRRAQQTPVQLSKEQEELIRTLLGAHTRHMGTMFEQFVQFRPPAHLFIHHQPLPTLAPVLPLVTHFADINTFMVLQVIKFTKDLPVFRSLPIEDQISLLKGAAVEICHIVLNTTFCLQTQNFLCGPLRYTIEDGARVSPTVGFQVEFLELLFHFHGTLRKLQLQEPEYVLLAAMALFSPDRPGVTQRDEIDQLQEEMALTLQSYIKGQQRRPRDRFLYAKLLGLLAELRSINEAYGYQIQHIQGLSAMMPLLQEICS
# In short: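 HepG2 cells transiently transfected with multiplexed GAL4-UAS reporter units expressing chimeric NR-Gal4 proteins; compound exposure 24 h. Reporter mRNA measured by RT-PCR, 6-FAM labelling, HpaI digestion and capillary electrophoresis; gain-of-signal fitted against DMSO baseline.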
# [2] = biological target: X-box-binding protein 1 (Homo sapiens) (UniProt P17861); assay: ATG_Xbp1_CIS: Attagene CIS-FACTORIAL HepG2 Assay for human X-box Binding Protein 1 (XBP1) (AID 2282972; active = hit-call score of the fitted dose curve at least 0.9, where 1 is the maximum; inactive = score below 0.9); settings: HepG2 XBP1 cis-element reporter, Attagene multiplex; actives raise or lower the signal
# In short: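 Fluorescence-labelled cDNA fragments from reporter transcripts, separated by capillary electrophoresis, give the signal. Source: HepG2 cells transfected with promoter-driven reporter units, harvested 24 h post-dose. DMSO served as reference for bidirectional curve fitting.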
# [3] = ATG_GAL4_TRANS: Attagene TRANS-FACTORIAL HepG2 Assay for GAL4 (Internal Marker) (AID 2282976); settings: HepG2 Attagene TRANS GAL4 internal marker reporter
# In short: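 Background-control readout: GAL4-UAS reporter transcript in transiently transfected HepG2 cells after 24 h compound exposure. Measured by RT-PCR, 6-FAM primer extension, HpaI digest and capillary electrophoresis; gain-of-signal fit versus DMSO.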
# [4] = biological target: Glucocorticoid receptor (Homo sapiens) (UniProt P04150); assay: ATG_GR_TRANS: Attagene TRANS-FACTORIAL HepG2 Assay for human Glucocorticoid Receptor (GR) (AID 2282978); settings: HepG2 Attagene TRANS GR reporter, mRNA transcription;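 also: activators score as hits since higher reporter transcript over DMSO is fitted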
# Chain of Glucocorticoid receptor (Homo sapiens) (P04150 whole entry, looked up, the tested form may be a part): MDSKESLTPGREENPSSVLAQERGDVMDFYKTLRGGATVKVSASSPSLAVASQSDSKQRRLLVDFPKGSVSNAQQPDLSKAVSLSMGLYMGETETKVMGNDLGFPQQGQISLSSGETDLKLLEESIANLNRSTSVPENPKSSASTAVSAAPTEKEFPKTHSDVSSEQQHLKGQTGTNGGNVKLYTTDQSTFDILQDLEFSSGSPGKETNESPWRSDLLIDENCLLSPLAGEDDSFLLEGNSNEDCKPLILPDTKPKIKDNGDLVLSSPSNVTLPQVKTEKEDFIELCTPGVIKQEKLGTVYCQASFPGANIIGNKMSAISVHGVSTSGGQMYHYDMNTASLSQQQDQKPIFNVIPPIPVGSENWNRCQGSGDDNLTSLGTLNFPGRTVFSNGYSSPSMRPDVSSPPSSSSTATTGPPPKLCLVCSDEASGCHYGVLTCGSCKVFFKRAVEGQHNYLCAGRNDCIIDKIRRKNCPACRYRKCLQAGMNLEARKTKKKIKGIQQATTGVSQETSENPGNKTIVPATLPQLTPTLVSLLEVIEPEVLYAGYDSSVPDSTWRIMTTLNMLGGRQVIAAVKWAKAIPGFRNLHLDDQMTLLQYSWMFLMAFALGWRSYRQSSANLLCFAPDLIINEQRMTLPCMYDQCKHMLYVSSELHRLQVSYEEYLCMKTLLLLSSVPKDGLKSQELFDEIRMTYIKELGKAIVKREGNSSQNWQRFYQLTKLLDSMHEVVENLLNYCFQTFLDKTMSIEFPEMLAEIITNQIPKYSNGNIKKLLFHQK
# In short: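 HepG2 cells transiently transfected with GAL4-UAS reporter units and exogenous GR-Gal4 chimera, dosed 24 h. Reporter mRNA by RT-PCR, FAM labeling, HpaI digest and capillary electrophoresis; gain-of-signal fit versus DMSO.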
# [5] = biological target: Bile acid receptor (Homo sapiens) (UniProt Q96RI1); assay: ATG_FXR_TRANS: Attagene TRANS-FACTORIAL HepG2 Assay for Farnesoid X Receptor (FXR) (AID 2282979); settings: HepG2 Attagene TRANS FXR-GAL4 reporter transcription;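 also: hits raise reporter mRNA above DMSO so AC50 marks FXR activation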
# Chain of Bile acid receptor (Homo sapiens) (Q96RI1 whole entry, looked up, the tested form may be a part): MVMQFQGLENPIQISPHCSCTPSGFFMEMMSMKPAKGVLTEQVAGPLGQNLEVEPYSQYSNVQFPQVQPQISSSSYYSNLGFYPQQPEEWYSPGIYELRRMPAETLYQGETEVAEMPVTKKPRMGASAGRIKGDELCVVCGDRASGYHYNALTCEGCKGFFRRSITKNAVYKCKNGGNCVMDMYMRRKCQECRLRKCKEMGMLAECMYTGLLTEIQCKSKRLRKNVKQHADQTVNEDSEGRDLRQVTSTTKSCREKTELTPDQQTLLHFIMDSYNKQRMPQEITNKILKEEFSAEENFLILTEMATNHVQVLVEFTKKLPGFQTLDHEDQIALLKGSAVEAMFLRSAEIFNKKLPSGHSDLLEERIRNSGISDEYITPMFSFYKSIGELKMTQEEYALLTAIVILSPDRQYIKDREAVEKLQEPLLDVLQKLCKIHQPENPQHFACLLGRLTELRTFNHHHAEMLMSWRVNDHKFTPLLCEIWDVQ
# In short: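 HepG2 cells were transiently transfected with GAL4-UAS reporters driven by chimeric NR-Gal4 proteins and dosed for 24 h. Reporter mRNA was quantified by RT-PCR, fluorescent labelling, HpaI digestion and capillary electrophoresis, with gain of signal scored versus DMSO.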
# [6] = biological target: Oxysterols receptor LXR-alpha (Homo sapiens) (UniProt Q13133); assay: ATG_LXRa_TRANS: Attagene TRANS-FACTORIAL HepG2 Assay for human Liver X Receptor alpha (LXRa) (AID 2282980); settings: HepG2 Attagene TRANS reporter, LXRa transactivation
# Chain of Oxysterols receptor LXR-alpha (Homo sapiens) (Q13133 whole entry, looked up, the tested form may be a part): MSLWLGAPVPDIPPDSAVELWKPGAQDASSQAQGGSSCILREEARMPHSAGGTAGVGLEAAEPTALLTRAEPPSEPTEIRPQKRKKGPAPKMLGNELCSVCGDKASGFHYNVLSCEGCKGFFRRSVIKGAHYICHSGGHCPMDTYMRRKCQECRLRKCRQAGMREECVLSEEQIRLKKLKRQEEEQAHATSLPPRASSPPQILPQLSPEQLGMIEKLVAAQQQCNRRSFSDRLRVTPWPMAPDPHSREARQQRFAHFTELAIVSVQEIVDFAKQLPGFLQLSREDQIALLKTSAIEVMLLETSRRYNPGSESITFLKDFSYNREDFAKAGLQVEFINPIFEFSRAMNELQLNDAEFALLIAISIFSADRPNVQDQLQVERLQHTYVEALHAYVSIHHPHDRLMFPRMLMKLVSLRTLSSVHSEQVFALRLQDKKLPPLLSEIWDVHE
# In short: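 HepG2 cells transiently transfected with GAL4-UAS reporter units for chimeric NR-Gal4 proteins, exposed to chemicals for 24 h. Reporter mRNA quantified by RT-PCR and capillary electrophoresis; gain of signal fitted relative to DMSO.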
# [7] = ATG_M_32_TRANS: Attagene TRANS-FACTORIAL HepG2 Assay for M32 Transcription Factor (Internal Marker) (AID 2282984); settings: HepG2 Attagene TRANS M32 internal marker reporter
# In short: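 HepG2 cells transiently transfected with multiple GAL4-UAS reporter transcription units, dosed for 24 hours; reporter mRNA quantified by RT-PCR, 6-FAM primer extension, HpaI digestion and capillary electrophoresis. Gain-of-signal fitted versus DMSO baseline; internal background-control marker.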
# [8] = biological target: Nuclear receptor subfamily 4 group A member 2 (Homo sapiens) (UniProt P43354); assay: ATG_NURR1_TRANS: Attagene TRANS-FACTORIAL HepG2 Assay for human Nuclear Receptor Related Protein 1 (NURR1) (AID 2282985); settings: HepG2 Attagene TRANS reporter, mRNA readout
# Chain of Nuclear receptor subfamily 4 group A member 2 (Homo sapiens) (P43354 whole entry, looked up, the tested form may be a part): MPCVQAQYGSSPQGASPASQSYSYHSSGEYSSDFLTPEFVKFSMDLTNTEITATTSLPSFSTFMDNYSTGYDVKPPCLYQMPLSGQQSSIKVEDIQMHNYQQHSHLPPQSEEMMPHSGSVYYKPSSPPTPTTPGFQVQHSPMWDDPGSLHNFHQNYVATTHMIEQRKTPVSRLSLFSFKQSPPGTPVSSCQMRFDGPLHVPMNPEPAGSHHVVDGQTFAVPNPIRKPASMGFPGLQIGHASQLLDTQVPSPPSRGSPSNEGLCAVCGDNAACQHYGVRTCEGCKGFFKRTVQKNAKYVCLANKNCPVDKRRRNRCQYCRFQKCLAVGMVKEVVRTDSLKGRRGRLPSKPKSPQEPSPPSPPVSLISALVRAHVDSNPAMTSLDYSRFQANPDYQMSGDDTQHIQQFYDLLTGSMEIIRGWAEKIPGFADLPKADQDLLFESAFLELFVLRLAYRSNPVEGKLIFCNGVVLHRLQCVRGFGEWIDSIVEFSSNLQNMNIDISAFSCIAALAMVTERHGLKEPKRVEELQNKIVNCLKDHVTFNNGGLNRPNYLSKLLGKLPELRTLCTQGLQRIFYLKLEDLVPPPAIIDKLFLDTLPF
# In short: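 HepG2 cells transiently transfected with GAL4-UAS reporter units and chimeric NR-Gal4 constructs; chemical exposure 24 h. Reporter mRNA quantified by RT-PCR, fluorescent labelling and capillary electrophoresis; gain of signal fitted relative to DMSO baseline.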
# [9] = biological target: Transcriptional activator Myb (Homo sapiens) (UniProt P10242); assay: ATG_Myb_CIS: Attagene CIS-FACTORIAL HepG2 Assay for human Myeloblastosis (Myb) Proto-Oncogene Transcription Factor (AID 2282986; active = hit-call score of the fitted dose curve at least 0.9, where 1 is the maximum; inactive = score below 0.9); settings: HepG2 Attagene CIS-FACTORIAL Myb reporter transcription; actives raise or lower the signal
# Chain of Transcriptional activator Myb (Homo sapiens) (P10242 whole entry, looked up): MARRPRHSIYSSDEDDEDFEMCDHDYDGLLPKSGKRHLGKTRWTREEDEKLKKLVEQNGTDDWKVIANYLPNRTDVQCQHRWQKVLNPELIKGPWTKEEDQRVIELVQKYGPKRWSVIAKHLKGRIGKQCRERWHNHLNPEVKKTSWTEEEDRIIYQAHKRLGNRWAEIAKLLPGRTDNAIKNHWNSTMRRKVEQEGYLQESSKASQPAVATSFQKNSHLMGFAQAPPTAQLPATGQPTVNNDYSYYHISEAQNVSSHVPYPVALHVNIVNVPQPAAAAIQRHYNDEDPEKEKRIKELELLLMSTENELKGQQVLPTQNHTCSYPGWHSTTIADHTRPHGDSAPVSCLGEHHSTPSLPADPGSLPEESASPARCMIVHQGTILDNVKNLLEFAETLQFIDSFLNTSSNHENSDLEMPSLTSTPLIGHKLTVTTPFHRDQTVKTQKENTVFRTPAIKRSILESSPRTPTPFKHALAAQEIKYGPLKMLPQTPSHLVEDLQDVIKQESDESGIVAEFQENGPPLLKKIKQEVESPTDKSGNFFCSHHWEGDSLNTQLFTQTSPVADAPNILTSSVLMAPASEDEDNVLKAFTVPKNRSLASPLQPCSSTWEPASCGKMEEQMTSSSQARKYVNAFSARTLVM
# In short: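 Transiently transfected HepG2 cells carrying a multiplexed cis-promoter reporter set report endogenous Myb activity after 24 h compound exposure. Reporter mRNA is read by RT-PCR with capillary electrophoresis of fluorescent products, fitted bidirectionally against DMSO.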
# [10] = biological target: Nuclear respiratory factor 1 (Homo sapiens) (UniProt Q16656); assay: ATG_NRF1_CIS: Attagene CIS-FACTORIAL HepG2 Assay for human Nuclear Respiratory Factor 1 (NRF1) Orphan Gene (AID 2282987; active = hit-call score of the fitted dose curve at least 0.9, where 1 is the maximum; inactive = score below 0.9); settings: HepG2 NRF1 cis-element reporter, Attagene multiplex; actives raise or lower the signal
# In short: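 HepG2 cells transiently transfected with multiple cis-regulated reporter units, exposed 24 h. Reporter mRNAs measured by RT-PCR, fluorescent labelling, HpaI digestion and capillary electrophoresis; bidirectional fitting against DMSO.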
# [11] = biological target: Myc proto-oncogene protein (Homo sapiens) (UniProt P01106); assay: ATG_Myc_CIS: Attagene CIS-FACTORIAL HepG2 Assay for human Myelocytomatosis (Myc) Proto-Oncogene Transcription Factor (AID 2282990; active = hit-call score of the fitted dose curve at least 0.9, where 1 is the maximum; inactive = score below 0.9); settings: HepG2, Attagene cis-reporter transcription factor activity; actives raise or lower the signal
# Chain of Myc proto-oncogene protein (Homo sapiens) (P01106 whole entry, looked up): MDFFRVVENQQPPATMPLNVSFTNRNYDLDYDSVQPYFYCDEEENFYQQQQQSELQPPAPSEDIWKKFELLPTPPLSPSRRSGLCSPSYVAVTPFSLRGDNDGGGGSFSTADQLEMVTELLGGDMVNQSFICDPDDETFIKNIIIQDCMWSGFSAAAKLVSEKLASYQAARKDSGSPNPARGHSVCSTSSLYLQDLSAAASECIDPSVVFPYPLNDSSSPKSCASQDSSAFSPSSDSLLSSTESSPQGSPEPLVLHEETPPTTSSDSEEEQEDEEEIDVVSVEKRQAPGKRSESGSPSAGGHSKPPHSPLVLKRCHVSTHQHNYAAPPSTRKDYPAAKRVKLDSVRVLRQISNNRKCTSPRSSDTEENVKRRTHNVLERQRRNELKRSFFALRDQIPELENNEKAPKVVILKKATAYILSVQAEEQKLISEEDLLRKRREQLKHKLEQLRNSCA
# In short: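 HepG2 cells transiently transfected with multiple cis-promoter-driven reporter transcription units, so endogenous TF activity is read. After 24 h compound exposure, reporter mRNA was quantified by RT-PCR, 6-FAM labelling, HpaI digestion and capillary electrophoresis; bidirectional fit versus DMSO.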
# [12] = biological target: Estrogen receptor (Homo sapiens) (UniProt P03372); assay: ATG_ERa_TRANS: Attagene TRANS-FACTORIAL HepG2 Assay for human Estrogen Receptor alpha (ERa) (AID 2282970); settings: HepG2 Attagene TRANS ERa GAL4 reporter, mRNA
# Chain of Estrogen receptor (Homo sapiens) (P03372 whole entry, looked up, the tested form may be a part): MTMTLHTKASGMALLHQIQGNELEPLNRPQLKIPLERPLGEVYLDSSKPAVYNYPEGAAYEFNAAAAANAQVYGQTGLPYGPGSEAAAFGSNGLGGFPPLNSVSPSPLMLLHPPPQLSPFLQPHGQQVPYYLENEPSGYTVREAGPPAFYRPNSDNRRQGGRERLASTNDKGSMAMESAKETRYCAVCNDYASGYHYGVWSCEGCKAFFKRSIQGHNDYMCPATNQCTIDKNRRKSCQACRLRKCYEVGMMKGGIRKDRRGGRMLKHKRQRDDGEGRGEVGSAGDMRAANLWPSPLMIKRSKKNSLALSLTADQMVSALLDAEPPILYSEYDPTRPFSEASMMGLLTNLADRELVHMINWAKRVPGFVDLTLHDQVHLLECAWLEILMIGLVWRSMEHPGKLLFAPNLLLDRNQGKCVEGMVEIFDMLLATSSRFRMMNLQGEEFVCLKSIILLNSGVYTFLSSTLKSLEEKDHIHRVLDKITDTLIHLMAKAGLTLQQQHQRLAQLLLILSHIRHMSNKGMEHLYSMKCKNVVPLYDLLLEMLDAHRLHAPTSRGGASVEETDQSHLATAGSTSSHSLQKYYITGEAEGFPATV
# In short: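 HepG2 cells transiently transfected with multiplexed GAL4-UAS reporter units read out chimeric NR-Gal4 activity. After 24 h compound exposure, reporter mRNA was quantified by RT-PCR, 6-FAM labeling, HpaI digestion and capillary electrophoresis, relative to DMSO.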
# [13] = biological target: Steroid hormone receptor ERR1 (Homo sapiens) (UniProt P11474); assay: ATG_ERRa_TRANS: Attagene TRANS-FACTORIAL HepG2 Assay for human Estrogen-Related Receptor alpha (ERRa) (AID 2282971); settings: HepG2 Attagene TRANS reporter, ERRa transactivation
# Chain of Steroid hormone receptor ERR1 (Homo sapiens) (P11474 whole entry, looked up, the tested form may be a part): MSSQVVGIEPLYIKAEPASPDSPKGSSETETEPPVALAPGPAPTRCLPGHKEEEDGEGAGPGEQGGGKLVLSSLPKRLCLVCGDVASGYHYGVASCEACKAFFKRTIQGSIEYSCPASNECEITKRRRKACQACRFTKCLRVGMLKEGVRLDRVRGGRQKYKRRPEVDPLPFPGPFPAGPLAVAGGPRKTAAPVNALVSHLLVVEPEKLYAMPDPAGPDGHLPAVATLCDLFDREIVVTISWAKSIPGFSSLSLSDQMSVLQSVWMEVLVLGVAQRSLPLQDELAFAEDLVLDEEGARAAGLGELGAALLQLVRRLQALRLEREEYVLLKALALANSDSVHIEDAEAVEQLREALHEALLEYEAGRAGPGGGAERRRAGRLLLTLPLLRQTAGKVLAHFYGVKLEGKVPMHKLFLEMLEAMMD
# In short: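 HepG2 cells transiently transfected with GAL4-UAS reporter units and chimeric NR-Gal4 constructs; after 24 hour compound incubation, reporter mRNA quantified by RT-PCR, fluorescent labelling and capillary electrophoresis, gain of signal versus DMSO.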
# [14] = ATG_M_19_TRANS: Attagene TRANS-FACTORIAL HepG2 Assay for M19 Transcription Factor (Internal Marker) (AID 2282974); settings: HepG2 Attagene TRANS-FACTORIAL M19 internal marker reporter
# In short: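 HepG2 transiently transfected with GAL4-UAS multiplex reporter constructs, exposed 24 h; reporter RNA quantified by RT-PCR, 6-FAM labeling, HpaI digestion and capillary electrophoresis; internal background marker fitted upward versus DMSO.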
# [15] = biological target: Estrogen-related receptor gamma (Homo sapiens) (UniProt P62508); assay: ATG_ERRg_TRANS: Attagene TRANS-FACTORIAL HepG2 Assay for human Estrogen-Related Receptor gamma (ERRg) (AID 2282977); settings: HepG2 Attagene TRANS reporter, ERRg transactivation;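 also: hits increase reporter signal over DMSO so potencies reflect activators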
# In short: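 HepG2 cells transiently transfected with multiplexed GAL4-UAS reporter units and chimeric NR-Gal4 constructs were exposed to test chemicals for 24 h. Reporter mRNA was measured by RT-PCR, 6-FAM primer extension, HpaI digestion and capillary electrophoresis; gain-of-signal versus DMSO.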
# [16] = biological target: Oxysterols receptor LXR-beta (Homo sapiens) (UniProt P55055); assay: ATG_LXRb_TRANS: Attagene TRANS-FACTORIAL HepG2 Assay for human Liver X Receptor beta (LXRb) (AID 2282981); settings: HepG2 Attagene TRANS GAL4-LXRb reporter, mRNA
# In short: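 HepG2 cells transiently transfected with multiple reporter transcription units carrying chimeric NR-Gal4 proteins acting on GAL4-UAS reporters; compound exposure 24 h. Reporter mRNA quantified by RT-PCR, 6-FAM labelling, HpaI digestion and capillary electrophoresis; gain of signal versus DMSO.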
# [17] = biological target: Hepatocyte nuclear factor 4-alpha (Homo sapiens) (UniProt P41235); assay: ATG_HNF4a_TRANS: Attagene TRANS-FACTORIAL HepG2 Assay for human Hepatocyte Nuclear Factor 4 alpha (HNF4a) (AID 2282982); settings: HepG2 HNF4a transactivation reporter, mRNA readout
# In short: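 HepG2 cells transiently transfected with multiplexed GAL4-UAS reporter units responsive to chimeric NR-GAL4 proteins; compound exposure 24 h. Reporter mRNA quantified by RT-PCR, 6-FAM labelling, HpaI digestion and capillary electrophoresis; gain of signal versus DMSO baseline.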
# [18] = ATG_NFI_CIS: Attagene CIS-FACTORIAL HepG2 Assay for human Nuclear Factor I (NFI) (AID 2282989; active = hit-call score of the fitted dose curve at least 0.9, where 1 is the maximum; inactive = score below 0.9); settings: HepG2 cis-regulatory reporter, NFI response element transcription; actives raise or lower the signal
# In short: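 Read-out: reporter mRNA via RT-PCR plus capillary electrophoresis with fluorescence detection. Transiently transfected HepG2 (endogenous TF activity on cis promoters), 24 h compound exposure; gain or loss of signal fitted against DMSO.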
structure (smiles),measurement,setting,value
NCc1cccc(CN)c1,outcome,[1],inactive
same,outcome,[2],inactive
same,outcome,[3],inactive
same,outcome,[4],inactive
same,outcome,[5],inactive
same,outcome,[6],inactive
same,outcome,[7],inactive
same,outcome,[8],inactive
same,outcome,[9],inactive
same,outcome,[10],inactive
same,outcome,[11],inactive
O=C(O)C(F)(F)OC(F)(F)C(F)(F)OC(F)(F)C(F)(F)OC(F)(F)C(F)(F)C(F)(F)C(F)(F)F,AC50,[12],26 µM (active)
same,outcome,[12],inactive
same,outcome,[13],inactive
same,AC50,[2],41.2 µM (active) and 25.4 µM (active)
same,outcome,[14],inactive
same,outcome,[3],inactive
same,outcome,[15],inactive
same,outcome,[4],inactive
same,AC50,[5],27 µM (active)
same,outcome,[5],inactive
same,outcome,[6],inactive
same,outcome,[16],inactive
same,AC50,[17],84.7 µM (active)
same,outcome,[17],inactive
same,outcome,[7],inactive
same,AC50,[8],13.4 µM (active) and 16.6 µM (active)
same,outcome,[10],inactive
same,AC50,[11],11.9 µM (active)
same,outcome,[11],inactive
CC1CCC(C(=O)O)CC1 (configuration not stated),outcome,[12],inactive
same,outcome,[13],inactive
same,outcome,[2],inactive
same,outcome,[14],inactive
same,outcome,[15],inactive
same,outcome,[4],inactive
same,outcome,[5],inactive
same,outcome,[6],inactive
same,outcome,[16],inactive
same,outcome,[17],inactive
same,outcome,[7],inactive
same,outcome,[9],inactive
same,outcome,[10],inactive
same,outcome,[18],inactive
same,outcome,[11],inactive
Clc1ccc(Nc2nnc(Cc3ccncc3)c3ccccc23)cc1,outcome,[1],inactive
same,outcome,[12],inactive
same,outcome,[14],inactive
same,outcome,[4],inactive
same,outcome,[5],inactive
same,outcome,[17],inactive
same,outcome,[7],inactive
same,AC50,[8],42 µM (active)
same,outcome,[9],inactive
same,outcome,[10],inactive
same,outcome,[18],inactive
same,outcome,[11],inactive
CC(C)[C@@H]1CC[C@@H](C)C[C@H]1O,outcome,[1],inactive
same,outcome,[2],inactive
same,outcome,[3],inactive
same,outcome,[5],inactive
same,outcome,[17],inactive
same,outcome,[7],inactive
same,outcome,[8],inactive
same,outcome,[10],inactive
same,outcome,[18],inactive
same,outcome,[11],inactive

# Reference: PubChem BioAssay (EPA / NIEHS)
